Measurements reported in PubChem BioAssay AID1903 (Southern Research Specialized Biocontainment Screening …, 2009).
“And” between values parts separate entries of the source, which are not always exact repeats. Equal values may be shown once. Out of some 310,000 compounds screened, about 1,200 (0.39%) were called active. The rule behind the calls is not given here. The list is a sample of the results. Entries with a potency or affinity are not part of this list.

Biological target: Large T antigen (Simian virus 40) (UniProt P03070)
Sequence (P03070 whole entry, looked up): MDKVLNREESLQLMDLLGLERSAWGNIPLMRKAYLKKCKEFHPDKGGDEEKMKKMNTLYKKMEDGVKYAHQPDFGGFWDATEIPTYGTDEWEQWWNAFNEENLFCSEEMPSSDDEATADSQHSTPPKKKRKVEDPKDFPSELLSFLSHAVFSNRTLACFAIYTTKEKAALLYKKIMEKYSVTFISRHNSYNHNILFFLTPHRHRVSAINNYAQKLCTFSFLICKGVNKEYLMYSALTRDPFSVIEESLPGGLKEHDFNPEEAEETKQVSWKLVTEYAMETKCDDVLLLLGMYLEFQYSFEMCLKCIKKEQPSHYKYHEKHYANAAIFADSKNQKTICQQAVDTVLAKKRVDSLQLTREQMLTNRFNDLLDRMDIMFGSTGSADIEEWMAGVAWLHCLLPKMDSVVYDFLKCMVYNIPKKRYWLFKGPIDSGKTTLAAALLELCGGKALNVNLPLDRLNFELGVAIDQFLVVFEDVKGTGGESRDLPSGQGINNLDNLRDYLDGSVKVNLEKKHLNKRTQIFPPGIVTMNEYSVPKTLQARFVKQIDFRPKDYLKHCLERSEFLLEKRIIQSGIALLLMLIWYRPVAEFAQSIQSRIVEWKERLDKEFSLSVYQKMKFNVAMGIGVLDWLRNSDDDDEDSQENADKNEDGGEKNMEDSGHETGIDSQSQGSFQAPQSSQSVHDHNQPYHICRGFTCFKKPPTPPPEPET
Assay: TAg ATPase/helicase activity blockers – biochemical (AID 1903)
Conditions: SV40 large T antigen ATPase/helicase inhibition assay; at 20 µM; stronger effect = higher value

inhibition, inactive:
COc1cc(/C=C(\C#N)C(=O)Nc2cccc(C(=O)O)c2)ccc1OCc1ccc(F)cc1 -17.7%
Cc1c(C(=O)NN)[nH]c2ccc([N+](=O)[O-])cc12 7.05%
CCOC(=O)C1(CCc2ccccc2)CCN(C(=O)c2cccc(C)n2)CC1 4.43%
CCc1nnc(NS(=O)(=O)c2ccc(NC(=O)c3cc4ccccc4oc3=O)cc2)s1 -3.35%
CCc1nnc(NS(=O)(=O)c2ccc(NC(=O)c3cccc4ccccc34)cc2)s1 11.1%
O=C(c1cc(-c2ccccc2Cl)nc2ccccc12)N1CCC1 8.29%
O=C1N/C(=N/S(=O)(=O)Cc2ccccc2)S/C1=C/c1ccc2c(c1)OCO2 22.1%
COc1ccc(C(=O)C[n+]2cccc(C(N)=O)c2)cc1 1.66%
O=C1OC(c2ccc(O)cc2)(c2ccc(O)cc2)c2ccccc21 9.29% and 0.77%
Cc1cc(O)ccc1C1(c2ccc(O)cc2C)OC(=O)c2ccccc21 4.57%
COCCNC(=O)c1c[nH]n2c(=O)cc(C3CCN(C(=O)OC(C)(C)C)CC3)nc12 6.9%
CCN1CCN(c2ccc(NC(=O)c3cccc(OCc4ccccc4)c3)cc2)CC1 8.98%
O=C1C2C3C=CC(CC3)C2C(=O)N1/N=C/c1ccccc1O (stereo not drawn) -0.603%
O=C1C2C3C=CC(CC3)C2C(=O)N1/N=C/c1ccc(O)cc1 (stereo not drawn) 22.8%
COc1ccccc1/C=N/N1C(=O)C2C3C=CC(CC3)C2C1=O (stereo not drawn) 5.91%
COc1cc(/C=N/N2C(=O)C3C4c5ccccc5C(c5ccccc54)C3C2=O)ccc1O (stereo not drawn) 19.2%
O=C(CSc1nnnn1C1CCCC1)Nc1ccccc1F 14%
COC(=O)c1sc(-c2cccs2)cc1N 20%
CC(=O)Nc1nnc(SCc2ccc(C(=O)Nc3ccccc3F)cc2)s1 5.26%
Oc1ccc(N=Nc2ccccc2)cc1 18.4%
CC1(C)CC(=O)C(N=Nc2ccc(-c3ccccc3)cc2)=C(O)C1 28.9%
O=C(O)c1ccccc1C(=O)Nc1ccccc1NC(=O)c1ccccc1C(=O)O 5.06%
O=C(NC1=NN(c2ccccc2)CC1)Nc1ccccc1F -6.18%
CCCSc1oc(-c2ccco2)nc1S(=O)(=O)c1ccccc1 1.06%
COc1cc(SC)ccc1C(=O)NCCc1c[nH]c2ccccc12 8.89%
CC(C)(C)NC(=O)CSCc1c(Cl)cccc1Cl 3.06%
COc1ccc(OC)c(-c2c3c([nH]c(=S)c2C#N)CCCC3)c1 20.7%
COc1ccc(-c2c3c([nH]c(=S)c2C#N)CCC3)cc1 34.4%
N#Cc1c(-c2ccc(Cl)cc2)c2c([nH]c1=S)CCCC2 25.6%
N#Cc1c(-c2ccncc2)c2c([nH]c1=S)CCCC2 16.1%
O=C(CN1C(=O)/C(=C/c2ccc(C(F)(F)F)cc2)Sc2ccccc21)NCCCN1CCOCC1 6.23%
O=[N+]([O-])c1ccc(N2CCN(c3ccccn3)CC2)c(Cl)c1 9.91%
CSc1nnc(-c2ccco2)c(-c2ccco2)n1 54.2%
O=C(CSc1nnc(-c2ccco2)c(-c2ccco2)n1)c1ccccc1 -0.39%
COc1ccc(-n2nnnc2SCC(=O)NCCc2ccccc2)cc1OC 5.41%
Cc1cccc(-c2noc(CNC(=O)c3ccc4c(c3)OCO4)n2)c1 9.48%
CC(CCc1ccccc1)NC(=O)CCc1cn(C)c2ccccc12 (stereo not drawn) 8.16%
CCCCC(CC)CNC(=O)c1cccs1 (stereo not drawn) 0.58%
CCCCC(CC)CNC(=O)c1ncn[nH]1 (stereo not drawn) 9.07%
CC1(C)CN(c2ccc(F)cc2)C1=O 10%
CC1(C)CN(c2ccc(N3CC(C)(C)C3=O)cc2)C1=O 7.74%
COc1ccc(/C=N/N=C/c2ccc(OC)c(O)c2)cc1O 1.26%
CC1CCCC(C)N1/N=C/c1ccc(O)c(O)c1 (stereo not drawn) 32.1%
Oc1ccc(N=Cc2ccc(OCc3ccccc3)cc2)cc1 15.6%
Oc1ccc(/C=N/N=C/c2ccc(O)cc2)cc1 27.4%
CCn1c(CNC(=O)c2ccco2)nnc1SCC(=O)Nc1ccc(Br)cc1F 3.84%
CCN(CC)S(=O)(=O)c1ccc(Cl)c(NC(=O)COc2ccc(OC)cc2)c1 21.5%
COc1ccccc1Cn1cccc1C=O -6.2%
Cc1ccc(CCNC(=O)C2CCC(=O)N2Cc2ccc(F)cc2)cc1 (stereo not drawn) 8.48%
C/C(=N\O)c1ccc2[nH]ccc2c1 8.8%
CC(=O)Nc1ccc2[nH]ccc2c1 18.6%
O=C(CNC(=O)c1ccco1)N/N=C/c1ccc(O)c([N+](=O)[O-])c1 -0.16%
Oc1c(Br)cc(/C=N/NC(=S)NCC2CCCO2)cc1Br (stereo not drawn) 27.3%
COc1ccc(/C=N/NC(=S)NCC2CCCO2)cc1 (stereo not drawn) 7.07%
O=C(NCC1CCCO1)C(=O)N/N=C/c1ccc(O)c(Cl)c1 (stereo not drawn) 30.4%
COc1cc(/C=N/NC(=O)C(=O)NCc2ccco2)cc(Cl)c1O 28.7%
COc1cc(/C=N/NC(=O)C(=O)NCC2CCCO2)cc(Cl)c1O (stereo not drawn) 22.2%
COc1cc(/C=N/NC(=O)C(=O)NCc2ccco2)cc(Br)c1O 29.1%
COc1cccc(/C=N/NC(=O)CNC(=O)c2ccco2)c1O 23.9%
COc1ccc(OC)c(S(=O)(=O)N2CCC(C(=O)NC3CCCC3)CC2)c1 8.53%
NC(=O)CC(NC(=O)Cc1cccc2ccccc12)c1ccc(NC2CC3CCC2C3)c([N+](=O)[O-])c1 (stereo not drawn) 17.8%
O=C(CCn1c(=O)oc2ccccc21)N1CCN(c2ccc(F)cc2)CC1 2.5%
COC(=O)C1=C(C)NC(=O)NC1c1ccco1 (stereo not drawn) 8.25%
C=CCOc1ccc(Oc2cc(C)nc(SC)n2)nn1 19.1%
CCCOC(=O)c1cccc(NC(=O)C(C)(C)C)c1 -1.32%
O=C(CNC(=S)N(Cc1ccccc1Cl)C1CCCC1)NCCN1CCOCC1 3.17%
COc1cccc(O)c1CN1CCCC(C(=O)c2cccc(C(F)(F)F)c2)C1 (stereo not drawn) 4.62%
Cn1c(=O)c([N+](=O)[O-])c(NCC(O)c2ccccc2)c2ccccc21 (stereo not drawn) 21.3%
Cn1c(=O)[nH]c(=O)c2c1nc(CN1CCN(c3cccc(Cl)c3)CC1)n2CCc1ccccc1 1.29%
COc1ccc(-c2c(C#N)c(N)n(N)c(=O)c2C#N)cc1Cl 3.3%
COc1cccc(/C=C2\N=C3CCCCCN3C2=O)c1 13.8%
COc1ccc(/C=C2/N=C3CCCCCN3C2=O)cc1OC 6.08%
O=C1/C(=C/c2ccncc2)N=C2CCCCCN12 18.3%
O=c1/c(=C/c2ccc(O)cc2)sc2n1CCCN=2 29.1%
COc1ccc(/C=C2\N=C3CCCCCN3C2=O)cc1OC 13.5%
COc1ccc(/C=C2/N=C3CCCCCN3C2=O)cc1 4.2%
CN(C)c1ccc(/C=c2\sc3n(c2=O)CCCN=3)cc1 7.47%
COc1ccc(/C=C2\N=C3CCCCCN3C2=O)cc1 3.96%
CCC1Sc2ccc(S(=O)(=O)N3CCN(c4ccccc4)CC3)cc2NC1=O (stereo not drawn) -0.58%
O=C1C(=O)N(CCS(=O)(=O)c2ccccc2)c2ccc(F)cc21 3.86%
CN1CC(=O)N(CC(=O)Nc2cccc(S(=O)(=O)N3CCOCC3)c2)C1=O 4.06%
CCCc1nnc(NC(=O)C(=O)NCCN(CC)CC)s1 0.4%
COCCCNC(=O)COc1ccc(-c2nccc(-c3ccccn3)n2)cc1 4.04%
C=CCn1c(SCC(=O)N2CCCC2)nc2c([nH]c3ccccc32)c1=O 5.61%
CCCCn1c(SC(C)C(=O)c2ccc(OC)cc2)nc2cc(S(N)(=O)=O)ccc21 (stereo not drawn) 17.9%
COc1cc(OC)c(C(=O)N/N=C/c2ccoc2)cc1OC 13.6%
O=[N+]([O-])c1ccccc1CNCCCCO 0.09%
O=C(NCCC1=CCCCC1)c1ccc(Cl)c(S(=O)(=O)Nc2ccccc2)c1 -7.13%
Cc1ccc(C)c(NC(=O)CN(C)C(=O)c2nn(C)c(=O)c3ccccc23)c1 6.79%
COc1ccc(/C=N/Nc2nc(Nc3ccccc3)nc(N3CCCCC3)n2)cc1OC -16.1%
CCOc1cc(/C=N/Nc2nnc(C)n2N)ccc1O 24.2%
CCOc1ccc(/C=N/Nc2nc(N3CCCC3)nc(N3CCCC3)n2)cc1OC -0.04%
Nc1c(Cl)ncnc1N/N=C/c1cccc(O)c1 28.2%
COc1ccc(/C=N/Nc2nc(N3CCCCC3)nc(N3CCCCC3)n2)cc1[N+](=O)[O-] 4.11%
COc1ccc(/C=N/Nc2nc(N3CCCC3)nc(N3CCCC3)n2)cc1 -2.38%
COc1ccc(/C=N/Nc2ncnc(Cl)c2N)cc1OC 19%
CCOc1cc(/C=N/Nc2nncc(-c3ccccc3)n2)ccc1O 8.31%
O=c1c(Cl)c(Nc2cccc(Cl)c2)cnn1-c1nc2ccccc2s1 -0.81%
